Activity calls are given as the source filed them. The calls were made as follows: active = hit-call score of the fitted dose curve at least 0.9, where 1 is the maximum; inactive = score below 0.9.
Tests used:
[1] = APR_HepG2_CellLoss_72hr: Apredica 72-hour HepG2 Assay for Cell Loss (AID 2282915); settings: high-content imaging
In short: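 HepG2 cells were exposed for 72 hr to compounds at 0.39–200 uM (ten concentrations, duplicate) in 0.5% v/v final DMSO. Nuclei were stained with Hoechst 33342 after 3.7% formaldehyde fixation, imaged at 20x, and counted; fits bidirectional versus DMSO.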

[2] = APR_HepG2_P-H2AX_72hr: Apredica 72-hour HepG2 Assay for H2AX Phosphorylation (AID 2282916); settings: imaging, actives raise or lower the signal;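 also: phospho-histone H2A.x immunostain intensity per cell marking DNA damage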
In short: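 Human hepatoma HepG2 cells are dosed across ten concentrations (0.39 to 200 uM, 0.5% v/v DMSO) and incubated 72 hr. Phospho-histone H2A.x is then detected by antibody staining alongside c-Jun and Hoechst, and quantified by automated fluorescence imaging.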

[3] = APR_HepG2_MitoMembPot_72hr: Apredica 72-hour HepG2 Assay for Mitochondrial Membrane Potential (AID 2282917); settings: imaging, actives raise or lower the signal
In short: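 HepG2 cells exposed 72 h to compounds at 0.39–200 uM (0.5% v/v DMSO, duplicates); MitoTracker Red CMXRos 250 nM loaded 30 min before 3.7% formaldehyde fixation, imaged by HCS fluorescence. Bidirectional fit versus DMSO.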

[4] = APR_HepG2_MitoticArrest_72hr: Apredica 72-hour HepG2 Assay for Mitotic Arrest (AID 2282918); settings: high-content imaging, actives raise or lower the signal
In short: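 High-content imaging of fixed human HepG2 cells after 72 h compound exposure (0.39–200 uM, duplicates, 0.5% DMSO); mitotic arrest scored from phospho-histone H3 and nuclear Hoechst staining relative to DMSO.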

[5] = APR_HepG2_MicrotubuleCSK_72hr: Apredica 72-hour HepG2 Assay for Microtubule CSK Stabilty (AID 2282919); settings: HepG2 microtubule cytoskeleton, high-content imaging, actives raise or lower the signal
In short: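 Ten-point dosing (0.39–200 uM, 0.5% DMSO) of HepG2 for 72 hr, with taxol as the cytoskeletal positive control. The cells were formaldehyde-fixed and then stained with alpha-tubulin/Cy5 and Hoechst. Imaging at 20x used a −2 um Z offset for tubulin.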

[6] = APR_HepG2_P-H2AX_24hr: Apredica 24-hour HepG2 Assay for H2AX Phosphorylation (AID 2282920); settings: high-content imaging, actives raise or lower the signal
In short: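 High-content imaging of phospho-histone H2A.x immunofluorescence, nuclei counterstained with Hoechst 33342, in fixed HepG2 cells. Compounds ran 0.39–200 uM in duplicate for 24 h, final DMSO 0.5%. Signal change fitted both directions against DMSO.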

[7] = APR_HepG2_StressKinase_72hr: Apredica 72-hour HepG2 Assay for Stress Kinase (AID 2282921); settings: HepG2 stress kinase (phospho-c-Jun) imaging, actives raise or lower the signal
In short: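 After a 72 h compound treatment spanning 0.39 to 200 uM, formaldehyde-fixed cells are labelled for phosphorylated c-Jun and nuclei, imaged by automated fluorescence microscopy, and activity is fitted in both directions relative to DMSO controls.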

[8] = APR_HepG2_StressKinase_24hr: Apredica 24-hour HepG2 Assay for Stress Kinase (AID 2282922); settings: HepG2 stress kinase (phospho-c-Jun) imaging, actives raise or lower the signal
In short: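 After 24 hr compound treatment (up to 200 uM, final DMSO 0.5% v/v), HepG2 cells are fixed and multiplex-labeled; phospho-c-Jun intensity is captured by high-content fluorescence imaging and analyzed relative to DMSO.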

[9] = APR_HepG2_MitoMass_72hr: Apredica 72-hour HepG2 Assay for Mitochondrial Mass (AID 2282924); settings: high-content imaging, actives raise or lower the signal;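 also: MitoTracker Red CMXRos stain intensity per cell imaged as mitochondrial mass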
In short: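 Steps: treat HepG2 72 hr (0.39–200 uM, duplicate wells); load MitoTracker Red CMXRos, 250 nM, 30 min; fix with 3.7% formaldehyde, permeabilise with 0.5% Triton X-100; capture images, nuclei via Hoechst 33342; fit bidirectionally against DMSO.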

[10] = APR_HepG2_NuclearSize_72hr: Apredica 72-hour HepG2 Assay for Nuclear Size (AID 2282925); settings: high-content imaging, actives raise or lower the signal
In short: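 Compounds (0.39–200 uM, final DMSO 0.5%) were applied to HepG2 for 72 hr. Cells were then formaldehyde-fixed, permeabilized and labelled with Hoechst 33342. Nuclear diameter was quantified from six images per well.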

[11] = ATG_CRE_CIS: Attagene CIS-FACTORIAL HepG2 Assay for human cAMP Responsive Element (CRE) binding protein 3 (AID 2282926); settings: HepG2 CRE cis-reporter, Attagene multiplexed mRNA; actives raise or lower the signal
In short: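 Endogenous transcription factor activity read via CRE-regulated reporter transcripts in transfected HepG2 cells. After 24 h exposure, RNA was reverse-transcribed, amplified, fluorescently labelled and sized by capillary electrophoresis; gain or loss fitted against DMSO.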

[12] = target: CCAAT/enhancer-binding protein beta (Homo sapiens) (UniProt P17676); assay: ATG_C_EBP_CIS: Attagene CIS-FACTORIAL HepG2 Assay for human CCAAT/Enhancer Binding Protein (C/EBP) beta (AID 2282927); settings: HepG2 Attagene cis-factorial transcription factor reporter; actives raise or lower the signal
CCAAT/enhancer-binding protein beta (Homo sapiens), sequence (P17676 whole entry, looked up): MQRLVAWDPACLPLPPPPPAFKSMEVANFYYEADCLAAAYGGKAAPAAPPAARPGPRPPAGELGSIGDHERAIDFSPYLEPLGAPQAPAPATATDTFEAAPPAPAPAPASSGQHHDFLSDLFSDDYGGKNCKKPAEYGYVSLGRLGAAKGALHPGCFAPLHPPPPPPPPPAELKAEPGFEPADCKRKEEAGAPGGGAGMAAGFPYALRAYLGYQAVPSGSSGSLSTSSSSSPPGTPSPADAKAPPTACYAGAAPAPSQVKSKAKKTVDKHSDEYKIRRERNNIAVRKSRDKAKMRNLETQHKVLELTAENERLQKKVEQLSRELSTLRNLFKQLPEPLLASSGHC
In short: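 Following a 24 h incubation with test chemical, transfected HepG2 cells yielded RNA whose reporter transcripts were quantified by RT-PCR and fluorescent capillary electrophoresis, with DMSO serving as baseline for bidirectional fitting.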

[13] = ATG_CMV_CIS: Attagene CIS-FACTORIAL HepG2 Assay for human CMV (Internal Marker) (AID 2282928); settings: HepG2 CMV promoter reporter, transcription factor profiling; actives raise or lower the signal;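 also: endpoint acts as a background internal control marker rather than a target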
In short: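 Reporter transcripts from transfected HepG2 cells are isolated after 24 h of chemical dosing, reverse-transcribed and amplified. Fragments labeled with 6-FAM are cut with HpaI and quantified by capillary electrophoresis; DMSO defines baseline.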

[14] = ATG_DR4_LXR_CIS: Attagene CIS-FACTORIAL HepG2 Assay for human Liver X Receptor (LXR), DR4 submotif (AID 2282929); settings: HepG2 Attagene DR4 cis-reporter, mRNA transcription; actives raise or lower the signal
In short: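 Fluorescence intensity of labelled reporter cDNA fragments, separated by capillary electrophoresis, gives the signal. HepG2 cells bearing cis-regulated reporter constructs were treated 24 h; activity fitted bidirectionally relative to DMSO negative control.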

[15] = target: Aryl hydrocarbon receptor (Homo sapiens) (UniProt P35869); assay: ATG_Ahr_CIS: Attagene CIS-FACTORIAL HepG2 Assay for human Aryl Hydrocarbon Receptor (Ahr) (AID 2282930); settings: HepG2 AhR cis-factorial reporter transcription; actives raise or lower the signal
Aryl hydrocarbon receptor (Homo sapiens), sequence (P35869 whole entry, looked up): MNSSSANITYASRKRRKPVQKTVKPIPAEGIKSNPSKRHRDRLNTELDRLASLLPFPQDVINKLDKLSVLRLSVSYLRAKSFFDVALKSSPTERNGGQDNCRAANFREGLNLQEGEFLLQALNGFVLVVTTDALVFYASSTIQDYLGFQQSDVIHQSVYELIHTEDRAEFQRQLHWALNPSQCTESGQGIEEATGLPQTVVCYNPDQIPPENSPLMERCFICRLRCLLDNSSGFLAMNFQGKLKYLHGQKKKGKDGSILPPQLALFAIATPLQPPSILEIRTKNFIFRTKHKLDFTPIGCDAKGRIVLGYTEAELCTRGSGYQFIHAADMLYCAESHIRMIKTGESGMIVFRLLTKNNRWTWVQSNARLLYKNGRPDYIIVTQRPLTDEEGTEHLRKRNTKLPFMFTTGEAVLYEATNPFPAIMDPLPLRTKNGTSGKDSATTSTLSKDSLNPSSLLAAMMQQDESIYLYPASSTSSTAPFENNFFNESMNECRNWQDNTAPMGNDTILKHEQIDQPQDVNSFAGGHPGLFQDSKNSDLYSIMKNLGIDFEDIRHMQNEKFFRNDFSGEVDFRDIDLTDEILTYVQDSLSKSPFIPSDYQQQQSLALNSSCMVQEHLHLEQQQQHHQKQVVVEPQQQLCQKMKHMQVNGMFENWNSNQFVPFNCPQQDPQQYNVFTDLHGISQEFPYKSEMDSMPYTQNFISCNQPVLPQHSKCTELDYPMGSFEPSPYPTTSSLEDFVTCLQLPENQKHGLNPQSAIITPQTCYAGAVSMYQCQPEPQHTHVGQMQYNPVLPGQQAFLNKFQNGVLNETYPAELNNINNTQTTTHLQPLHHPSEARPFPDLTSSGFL
In short: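 Values derive from bidirectional fitting against DMSO negative control. Underlying signal: cis-element reporter mRNA in transiently transfected HepG2, harvested 24 h post-dose and measured by RT-PCR plus capillary electrophoresis.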

[16] = ATG_AP_1_CIS: Attagene CIS-FACTORIAL HepG2 Assay for human Activator Protein 1 (AP-1) (AID 2282931); settings: HepG2 Attagene cis-factorial AP-1 reporter mRNA; actives raise or lower the signal
In short: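 Multiplexed HepG2 reporter assay, 24 h dosing. mRNA induction detected by RT-PCR plus capillary electrophoresis. Activity fitted in both directions against DMSO.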

[17] = ATG_AP_2_CIS: Attagene CIS-FACTORIAL HepG2 Assay for human Activator Protein 2 (AP-2) (AID 2282932); settings: HepG2 AP-2 cis-reporter, Attagene transcription factor profiling; actives raise or lower the signal
In short: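 Cells (HepG2) transfected with promoter-driven reporter constructs, treated 24 h. Total RNA reverse-transcribed, reporter cDNA PCR-amplified, FAM-labelled by primer extension, digested, resolved by capillary electrophoresis. Activity fitted both directions versus DMSO.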

[18] = ATG_BRE_CIS: Attagene CIS-FACTORIAL HepG2 Assay for human Bone Morphogenetic Protein (BMP) Response Element (BRE) (AID 2282933); settings: HepG2 BMP response element reporter, Attagene transcription factor profiling; actives raise or lower the signal
In short: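 After a 24 h chemical treatment, transiently transfected HepG2 cells were lysed for RNA; reporter transcripts were quantified by fluorescent RT-PCR and capillary electrophoresis, normalised to DMSO.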

[19] = target: Retinoic acid receptor alpha (Homo sapiens) (UniProt P10276); assay: ATG_DR5_RAR_CIS: Attagene CIS-FACTORIAL HepG2 Assay for human Retinoic Acid Receptor Alpha (RARE), DR5 submotif (AID 2282934); settings: HepG2 Attagene cis-factorial RARE DR5 reporter, mRNA; actives raise or lower the signal
Retinoic acid receptor alpha (Homo sapiens), sequence (P10276 whole entry, looked up): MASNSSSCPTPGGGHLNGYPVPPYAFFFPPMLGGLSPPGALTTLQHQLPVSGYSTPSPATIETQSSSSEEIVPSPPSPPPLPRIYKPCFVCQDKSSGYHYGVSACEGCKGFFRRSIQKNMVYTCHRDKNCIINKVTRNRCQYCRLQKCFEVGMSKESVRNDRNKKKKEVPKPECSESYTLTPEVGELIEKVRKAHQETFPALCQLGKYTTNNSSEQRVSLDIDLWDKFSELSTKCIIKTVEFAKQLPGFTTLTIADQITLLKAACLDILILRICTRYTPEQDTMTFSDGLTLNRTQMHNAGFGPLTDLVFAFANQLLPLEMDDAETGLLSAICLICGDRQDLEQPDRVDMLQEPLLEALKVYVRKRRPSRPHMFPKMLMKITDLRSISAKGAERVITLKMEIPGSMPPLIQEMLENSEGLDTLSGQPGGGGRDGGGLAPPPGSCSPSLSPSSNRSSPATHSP
In short: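 Endpoint fitted in both directions relative to DMSO as negative control. It reflects DR5 cis-element reporter mRNA induction in transiently transfected HepG2 cells, measured 24 h after dosing through RT-PCR and fluorescent capillary electrophoresis.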

[20] = APR_HepG2_p53Act_72hr: Apredica 72-hour HepG2 Assay for p53 Activation (AID 2282923); settings: high-content imaging, actives raise or lower the signal;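 also: average cellular p53 protein immunofluorescence intensity in HepG2 cells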
In short: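 Imaging-based endpoint: after 72 hr compound exposure (up to 200 uM, 0.5% DMSO), fixed and permeabilized monolayers were labelled with anti-p53 antibody and imaged; signal change in either direction was fitted relative to DMSO controls.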

Measured: AC50

Cc1nc(N(C)C)nc(OC(=O)N(C)C)c1C
not listed: [20]
inactive: all other assays above

CNC(=O)Oc1cccc2ccccc12
active: [1] 102 µM | [2] 97.3 µM | [3] 76.9 µM | [6] 102 µM | [9] 36 µM | [13] 50 µM | [15] 6.71 µM | [18] 23.6 µM
not listed: [19]
inactive: all other assays above

O=C1C2CC=CCC2C(=O)N1SC(Cl)(Cl)Cl (stereo not drawn)
active: [1] 100 µM | [2] 88.1 µM | [4] 100 µM | [6] 45.2 µM | [8] 28.1 µM
not listed: [19]
inactive: all other assays above

N#Cc1c[nH]cc1-c1cccc2c1OC(F)(F)O2
active: [1] 13 µM | [2] 16.1 µM | [5] 19.3 µM | [9] 3.5 µM | [11] 10.8 µM | [12] 8.24 µM | [13] 29 µM | [14] 1.19 µM | [17] 13.5 µM | [18] 22.2 µM
inactive: [3] | [4] | [6] | [7] | [8] | [20] | [10] | [16]

CC(C)N1C(=O)c2ccccc2NS1(=O)=O
active: [14] 62 µM
not listed: [19]
inactive: all other assays above

Nc1cnn(-c2ccccc2)c(=O)c1Cl
active: [15] 50 µM
not listed: [19]
inactive: all other assays above
